According to PubChem BioAssay AID1508600 (Functional Genomics Laboratory (NCATS/FGL), 2020):
Among all 53,000 sequences or so, about 3,700 (7%) were called active.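 Rule for the calls: active = gene knockdowns whose robust z-score for IL-1 alpha signal is at least 2 or at most -2, so actives lie on both sides; inactive = the rest.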 The full list was thinned out, with actives kept by preference.

Experiment: Components of the Cytosolic LPS Sensing Pathway: Gene Identification via Genome-wide siRNA Screen;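 note: robust z of the log signal after scaling to non-targeting control siRNA wells of the plate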
Conditions: RAW264.7 macrophages, IL-1a HTRF, actives lie on both sides, screened at 100 nM (by protocol), cells primed 5 h with Pam3CSK4 first
Outline: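 IL-1a HTRF of supernatants after 24 hour LipidA transfection of Pam3CSK4-primed (5 hours) RAW264.7 cells, 48h post-siRNA transfection (100 nM). Scores: percent of plate negative-control median, then log-based robust z-score.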

z-score, active:
CCAAUCACCAGAGACUAACTT against Slain1 2.81
CCCUGCUAUCAGCAUCACATT against Hacd3 -3.09
GCUGAUUUCAUUGCAUCCGTT against Olfr483 2.12
GGCUCAGACCUGGAUACAUTT against Oas1e -2.31
CCCGAGAACAUCUUGUACGTT against Rps6ka4 2.69
GCAGUUGUCAUGCUAAACCTT against Ptpn2 2.89
GGAUGUCUAACCCAAAUAGTT against Ly6e 2.74
GCUGGCUUUGAUUUAUGGATT against Prkar1a 5.06
GGGAUUCGAAGGACAAUAGTT against Vmn1r211 -2.07
GGUCUGGAAUGGAGAACAGTT against Suox 2.73
GGCUUUCAAGAGCAAUCCCTT against Man2b2 -2.21
CGUACUAUAGUAAAUCCAGTT against Clk1 2.4
GCCGUUAGAAACAAAGUCGTT against Taf3 -2.48
GCUUCUAGUCAACAUCCAGTT against Klf15 2.07
GCAAAUGACUUCCAACAAUTT against Uqcrq 3.84
GGAGAUGAUUUCCUACUUCTT against Rasgrp2 3.47
GGGUGCAUAUGUUUGAAGCTT against Copb2 -2.5
GCUCCAGAUGUUCAGAGCUTT against Fbxo9 -2.43
GGUACAUGUAUUGUUUCACTT against Cyp2c38 2.76
GCUACUUAAGGGUUUGGAUTT against Pcdhb3 4.67

z-score, inactive:
GGAAAUCCUCAGACAAAUGTT against Pdc 0.93
GGGCAGAGUGGAGUAUCUGTT against Cbx4 -1.35
GGAAGUCAUUAUGUGAUCCTT against Nfyb -0.404
GGACUUGAAGAACUGUUAUTT against Hspa13 -0.0642
GGUUGUUUCACCAAUAGUUTT against Idi1 -0.454
CCCUUUAGCUUCCUAAUGUTT against Rhag 0.11
GGAGCGAUUUGCUGGUGUGTT against Rps16 1.19
GGUAUGACUUGCUCUUUAUTT against Rnpep -0.881
GGACAUAGUCUGAGGCAAGTT against Ost4 -1.34
GCCCAAGGUAACAACAAGCTT against Rtn4r 1.28
GCAUGGCUAUUUAACAUUCTT against Rpl7l1 0.171
GGACCUAAUCCAUAAGGUCTT against Pcyox1l -0.379
GGUGAGAAUGUGCUUCAAUTT against Egr2 -0.0732
GGCUUUUAGCUACCUUGUGTT against AW209491 -0.704
GGAUUACAAGACCAUAGAUTT against Clec2g -0.75
GGUGCACUCUGUCAGUUCATT against Col27a1 -0.352
CGUUGUCAAAAGGACCCAUTT against Pvr -0.766
GCAUAGCAGGAAGGCCUUGTT against Htr6 0.183
GGUGCUGACUCCGACUAAATT against Nhsl1 1.2
GGAUUUGGCAACAGACUUUTT against Ryr2 -0.391
GGAAAUUCACACAGAUGAATT against Mtmr12 -1.27
GGAAGUCUAGGUAAAAAAGTT against Samsn1 -0.994
CGGCUGCAUUUCAACAAGGTT against Snrpc -1.92
GGUGGAGCAGAUGAAGAACTT against Hspbp1 0.447
GGAUAAUGGAGCAAAUUGCTT against Slc22a1 -0.522
GGAUGUAACUAGUAACUUUTT against Kcnn3 0.108
AUAAGAUGUUGCUCGGAACTT against Olfr1193 1.26
GGAUAAUAGGAACAAUCUGTT against Sval1 0.207
GGACUACCGAACAAGAGAATT against Zfp318 0.241
GGCCUAUGCGAAAAUCUGUTT against Camk2b -1.14
GCUUGUAAAUGGAACGACATT against 0610012G03Rik -0.69
GGAAAACCAACAAAGCAAATT against Pde10a -0.692
GGAGAAAGAUGUUUACCGATT against Hyal2 -0.533
GGCAUUAUCUACAUGCACATT against Olfr1287 0.228
CCUAUAACUCCAAGGAUACTT against Lexm 0.628
GCUGCCACUGGACACAUAATT against 4930591A17Rik -0.0198
GGGAGACUUCGAAUAUUUATT against Uroc1 -0.183
GGCUUUAGAGAAAGAAGUATT against Med4 1
CGCAACAGCUAGGAUUUUUTT against Me1 0.193
CCUACAGUACUUCAAGCGGTT against Hip1 -1.37
GCUAGGAUUGUUCACAAACTT against Spdef -0.707
GGCUAACCGAAGCCAUCCUTT against Tceal9 0.969
CCUGUACUCUAUAUUCUGUTT against Pld2 0.98
GGCCUUCUAUACUACAGACTT against Hdac1 -1.23
CCCACUCCUUCUAAAAGUUTT against Cyp3a13 -0.909
GGAUAGAAAACAGUAUCUGTT against Fggy 1.07
GGAUUUUUGCACUCAGUAATT against Olfr1256 1.26
GCUAUAGAUUGGCUUUAUGTT against Depdc1a 0.727
CCAGCUAGUGAUGUCAAAATT against Bri3bp -0.0406
GCACAGUAGUUCUUGCAUCTT against Olfr891 0.13
GCUUACUUCCAAGGUCUACTT against Ptch2 0.905
GGAGAGAUGUUUAUGAAUATT against Slc6a14 -0.429
GGAGUUUCUUCAGUUCCUUTT against Dld 0.87
CCAAGAAAAGUCCAGAAGCTT against Rorb 0.379
GGAUAUGGACUAUUCACGGTT against Dgat1 -1.32
GGAAUCUAGCUGAGAAAAUTT against Lepr -0.62
GGGAAACACCUGGGUGCUUTT against Ctrl -1.07
GGACUUCUCUGGGACUUCATT against Syt9 0.406
GGACCCAAGAAGUUUUAUUTT against Zbbx 1.3
GGCAUCUAUACCAGUAAUATT against Mllt6 -0.562
GGCAUAGGACUAGAAGCAGTT against Rsrc2 -1.54
GGAUGUUUGGACCAAUCACTT against Iba57 -0.962
CGCAGUUAUAUUCCACCACTT against Slain1 -0.317
GGCUGACUUUCUGUCACAGTT against Olfr655 1.03
GGAGAGAGAUGAAAUUUGATT against Kif26b 1.79
CCAGUGACAUUCAAUACCUTT against Lrif1 -1.52
GGAUGUUCAACCUAAACGATT against Ferd3l -0.347
GGGACUGUACUCAUUUCUATT against Rnf138rt1 -0.67
CGUGAACAGCUUUAAGGUGTT against Usp27x 1.34
GGCCUCAAUGCAGUAUCAATT against Shisal2b 0.773
CCCAAGAUGGUAGCAGACATT against Tbxas1 -0.00814
GGAAACGAAGAGGAAGAAUTT against Ddit3 -0.571
GAGAGAGAAUACCACUGUGTT against Gm5431 -0.244
CCUCAGUUAUAGAUGAUCUTT against Rdh11 0.319
GCUUCAGCCAUUUCACCUUTT against Rnaseh2c 0.108
GGUUCUGGACUUCAUCCUCTT against Ocstamp 1.42
CCUGAUUGUCUUCAAUGGGTT against Cant1 -0.84
GGGAUAGUGUAAGUUAGUUTT against Dppa4 -0.0875
GCCACGUAGACUGAUAUAGTT against Irf5 -1.16
GGAAGUCAACAAUGCAUUCTT against Olfr1451 -0.133
GGAAAAUGAGAUCAUGCCCTT against Sdf4 -0.488
CCACAGAUUACAUUUAUCCTT against Sephs1 -1.19
CCAAAUGUAACUGGUGUAATT against Aif1l -0.69
GGCAUUUUCACAAAAGACUTT against Rab23 -1.43
CCGCCUAGCUGAUCUUGUGTT against Aldh1b1 -0.495
CCGGGAAAGAACUCCUAAGTT against Wnt8b 0.0331
GGUGCUAAAUAAGACAAUGTT against Psma4 -1.76
GCUUUUGAUCCACAGAUUUTT against Prss33 0.372
